In publication PMC10812921, “Transcriptional Coactivator BOB1 (OBF1, OCA-B) Modulates the Specificity of DNA Recognition by the POU-Domain Factors OCT1 and OCT2 in a Monomeric Configuration”:

These sequences were tested against POU1 (OCT1 POU domain) (human, UniProt P14859 260-458) (assay: EMSA-SELEX-seq; no BOB1; 20 mM Tris-HCl pH 7.6, 140 mM NaCl, 10% glycerol, 0.5 mM EDTA, 0.05% Triton X-100, 0.1 mg/mL BSA, 0.1 mg/mL poly(dI-dC), 5 mM DTT, room temperature, 20 min; high values mean tight binding). Details: protein: recombinant; dsDNA, one strand shown.
POU1 (OCT1 POU domain), sequence (P14859 260-458): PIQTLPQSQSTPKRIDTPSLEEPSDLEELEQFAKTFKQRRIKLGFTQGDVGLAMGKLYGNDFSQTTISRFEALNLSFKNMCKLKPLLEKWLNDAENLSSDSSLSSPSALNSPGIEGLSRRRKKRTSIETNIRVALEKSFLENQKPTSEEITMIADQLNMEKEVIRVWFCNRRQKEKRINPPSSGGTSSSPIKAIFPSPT
How it was run: (§1)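 Tagged POU-domain proteins were expressed in E. coli BL21, purified under denaturing conditions and renatured. Then 30 ng was mixed with 300 ng of a PCR-amplified double-stranded random 35-nt library, with or without 28 ng coactivator protein, in 20 μL Tris–HCl pH 7.6 binding buffer for 20 min at RT. Complex bands were cut from native 6% PAGE, eluted and PCR-amplified over four rounds, then Illumina-sequenced. Binding preference is the percentage of sequenced 8-mers matching a motif pattern.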

Point of comparison: ACAGAAAC, binding signal 0.0278 % of ANNNNAAN 8-mers. Against it:
- ACGAAAAG — higher, 0.032 % of ANNNNAAN 8-mers
- ATCTCAAT — higher, 0.0561 % of ANNNNAAN 8-mers
- ACGCTAAA — higher, 0.0305 % of ANNNNAAN 8-mers
- AAGACAAT — higher, 0.0477 % of ANNNNAAN 8-mers
- AGATTAAG — higher, 0.0656 % of ANNNNAAN 8-mers
- ATGAAAAC — higher, 0.0717 % of ANNNNAAN 8-mers
- AAACAAAG — higher, 0.114 % of ANNNNAAN 8-mers
- AATGAAAA — higher, 0.164 % of ANNNNAAN 8-mers
- AGTAGAAT — higher, 0.0717 % of ANNNNAAN 8-mers
- AGTGGAAG — higher, 0.0324 % of ANNNNAAN 8-mers
- ACATTAAG — higher, 0.095 % of ANNNNAAN 8-mers
- AGCATAAC — higher, 0.082 % of ANNNNAAN 8-mers
- AGCACAAA — lower, 0.0256 % of ANNNNAAN 8-mers
- ACAGGAAA — higher, 0.0526 % of ANNNNAAN 8-mers
- AGGAAAAT — higher, 0.287 % of ANNNNAAN 8-mers
- AATAAAAC — higher, 0.0751 % of ANNNNAAN 8-mers
- ACTTTAAG — higher, 0.0336 % of ANNNNAAN 8-mers
- AAGCCAAC — lower, 0.0137 % of ANNNNAAN 8-mers
- ATTTAAAC — higher, 0.137 % of ANNNNAAN 8-mers
- AATACAAT — higher, 0.0797 % of ANNNNAAN 8-mers
- ATCCCAAG — lower, 0.0172 % of ANNNNAAN 8-mers
- AGCAGAAC — lower, 0.0179 % of ANNNNAAN 8-mers
- AGAAGAAG — higher, 0.029 % of ANNNNAAN 8-mers
- ATAAAAAA — higher, 0.0995 % of ANNNNAAN 8-mers
- AAATCAAA — higher, 0.133 % of ANNNNAAN 8-mers
- ACGACAAA — lower, 0.0217 % of ANNNNAAN 8-mers
- AATTCAAT — higher, 0.121 % of ANNNNAAN 8-mers
- ATTTCAAA — higher, 0.0866 % of ANNNNAAN 8-mers
- AAGTGAAC — lower, 0.0233 % of ANNNNAAN 8-mers
- AGTTAAAT — higher, 0.219 % of ANNNNAAN 8-mers
- ACTTCAAA — lower, 0.0256 % of ANNNNAAN 8-mers
- AATGCAAG — higher, 0.0671 % of ANNNNAAN 8-mers
- ACCGGAAT — higher, 0.0412 % of ANNNNAAN 8-mers
- AGGGAAAT — higher, 0.549 % of ANNNNAAN 8-mers
- AGGTCAAT — higher, 0.0557 % of ANNNNAAN 8-mers
- ATATAAAG — higher, 0.0725 % of ANNNNAAN 8-mers
- AGTTCAAA — higher, 0.0355 % of ANNNNAAN 8-mers
- AGTGGAAT — higher, 0.0995 % of ANNNNAAN 8-mers

The sequences below were run against T1, POU2 (OCT2 POU domain) (human, UniProt P09086 175-386) in the same assay as above. Details: protein: recombinant; dsDNA, one strand shown.
T1 sequence: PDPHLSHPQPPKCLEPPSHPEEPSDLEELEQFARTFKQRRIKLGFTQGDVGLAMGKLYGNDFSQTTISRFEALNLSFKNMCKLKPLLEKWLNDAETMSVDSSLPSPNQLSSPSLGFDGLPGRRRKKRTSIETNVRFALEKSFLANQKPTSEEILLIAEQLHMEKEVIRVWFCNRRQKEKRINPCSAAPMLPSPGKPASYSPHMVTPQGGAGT
How it was run: as §1

Point of comparison: AGTTAAAT, binding signal 0.213 % of ANNNNAAN 8-mers. Against it:
- ACGAAAAG — lower, 0.0368 % of ANNNNAAN 8-mers
- ATCTCAAT — lower, 0.0846 % of ANNNNAAN 8-mers
- ACGCTAAA — lower, 0.0391 % of ANNNNAAN 8-mers
- AAGACAAT — lower, 0.0478 % of ANNNNAAN 8-mers
- AGATTAAG — lower, 0.088 % of ANNNNAAN 8-mers
- ATGAAAAC — lower, 0.0604 % of ANNNNAAN 8-mers
- AAACAAAG — lower, 0.0742 % of ANNNNAAN 8-mers
- AATGAAAA — lower, 0.152 % of ANNNNAAN 8-mers
- AGTAGAAT — lower, 0.0892 % of ANNNNAAN 8-mers
- AGTGGAAG — lower, 0.0357 % of ANNNNAAN 8-mers
- ACATTAAG — lower, 0.0875 % of ANNNNAAN 8-mers
- AGCATAAC — lower, 0.099 % of ANNNNAAN 8-mers
- AGCACAAA — lower, 0.0242 % of ANNNNAAN 8-mers
- ACAGGAAA — lower, 0.0506 % of ANNNNAAN 8-mers
- ACAGAAAC — lower, 0.0259 % of ANNNNAAN 8-mers
- AGGAAAAT — lower, 0.2 % of ANNNNAAN 8-mers
- AATAAAAC — lower, 0.0967 % of ANNNNAAN 8-mers
- ACTTTAAG — lower, 0.0299 % of ANNNNAAN 8-mers
- AAGCCAAC — lower, 0.0161 % of ANNNNAAN 8-mers
- ATTTAAAC — lower, 0.161 % of ANNNNAAN 8-mers
- AATACAAT — lower, 0.107 % of ANNNNAAN 8-mers
- ATCCCAAG — lower, 0.0167 % of ANNNNAAN 8-mers
- AGCAGAAC — lower, 0.0299 % of ANNNNAAN 8-mers
- AGAAGAAG — lower, 0.0547 % of ANNNNAAN 8-mers
- ATAAAAAA — lower, 0.1 % of ANNNNAAN 8-mers
- AAATCAAA — lower, 0.117 % of ANNNNAAN 8-mers
- ACGACAAA — lower, 0.0299 % of ANNNNAAN 8-mers
- AATTCAAT — lower, 0.125 % of ANNNNAAN 8-mers
- ATTTCAAA — lower, 0.0852 % of ANNNNAAN 8-mers
- AAGTGAAC — lower, 0.0305 % of ANNNNAAN 8-mers
- ACTTCAAA — lower, 0.0322 % of ANNNNAAN 8-mers
- AATGCAAG — lower, 0.0512 % of ANNNNAAN 8-mers
- ACCGGAAT — lower, 0.0489 % of ANNNNAAN 8-mers
- AGGGAAAT — higher, 0.365 % of ANNNNAAN 8-mers
- AGGTCAAT — lower, 0.0662 % of ANNNNAAN 8-mers
- ATATAAAG — lower, 0.088 % of ANNNNAAN 8-mers
- AGTTCAAA — lower, 0.0357 % of ANNNNAAN 8-mers
- AGTGGAAT — lower, 0.121 % of ANNNNAAN 8-mers
